Laboratory results taken from PubChem BioAssay.
Records with an inconclusive call do not appear. Active and inactive are the calls of the source.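 Rule for the calls, unless noted: active = normalized viability below 100% at a tested concentration; inactive = the rest.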

Key:
[1] = liver-stage malaria parasite growth inhibition, primary screen, cell-based, HepG2, luciferase luminescence, HepG2 viability (AID 624349; in the data active = parasite load remaining mostly below about 12%, no sharp cut-off; inactive = mostly above about 10%;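 note: 100% = mean of DMSO negative control wells on the same plate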); conditions: P. berghei liver stage in HepG2, luciferase luminescence, concentration not given here; parasite load remaining: stronger effect = lower value; viability: measured here: HepG2 viability without parasites
[2] = stimulators of nuclear beta-catenin in C2C12, primary screen, imaging, WNT3A-conditioned medium, mouse C2C12, NPC library (AID 1117326; in the data active = nuclear beta-catenin stimulation mostly above about 4.2%, no sharp cut-off; inactive = mostly below about 10%); conditions: stronger effect = higher value
[3] = stimulators of insulin release from INS-1E, primary screen, cell-based, 5 mM glucose, NPC library (AID 1117329;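 active = compound raises insulin release from rat beta cells at 5 mM glucose, no numeric limit stated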); conditions: rat INS-1E insulin secretion, at 10 µM, stronger effect = higher value
[4] = growth inhibition of GSK3B-pretreated HCT116 cells – cell-based, CellTiter-Glo, 0.2 to 20 µM (AID 1117336;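 active = compounds lowering colon cancer cell viability after pretreatment blocking the GSK3B kinase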); conditions: HCT116 viability after GSK3B inhibitor, at 20 µM, stronger effect = higher value
[5] = inhibition of endothelial tube formation, primary screen, imaging, VEGF stimulated, CD31 staining, tube area, NPC library (AID 1117340;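 active = compound that reduces growth-factor-driven endothelial tube area in a mixed cell culture, no cutoff stated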); conditions: VEGF-stimulated ADSC/ECFC co-culture, at 10 µM, stronger effect = higher value
[6] = glucagon-like peptide 1 release enhancers, primary assay, NCI-H716 cell line, NPC library (AID 1117341;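 active = compound raises GLP1 secretion from the human gut endocrine cells, with no numeric limit stated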); conditions: NCI-H716 cells, at 10 µM, stronger effect = higher value
[7] = HCT116 colon cancer cell growth inhibition, primary screen, CellTiter-Glo luminescence, NPC library (AID 1117342;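 active = compounds that lower survival of HCT116 colon cancer cells in the luminescence readout, no numeric limit stated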); conditions: at 20 µM (top of the series)
[8] = CellTiter-Glo luminescent readout of SW480 viability loss, NPC library primary (AID 1117343;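 active = compounds that lower viability of the colon cancer cells in the luminescence readout, with no numeric limit stated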); conditions: CellTiter-Glo luminescence; at 20 µM (top of the series) unless noted
[9] = decreased DLD-1 cellular survival, CellTiter-Glo luminescent readout, NPC compound collection, primary HTS (AID 1117346;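 active = compounds that lower survival of DLD-1 colon cancer cells in the luminescence readout, no cutoff given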); conditions: DLD-1 viability, CellTiter-Glo luminescence; at 20 µM (top of the series)
[10] = differential killing of epithelial or mesenchymal cells, primary screen, imaging, PC-3E GFP, TEM4-18 mCherry, co-culture (AID 1345086;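 active = compounds killing one labelled cell type while sparing the other, by normalised counts and ratio limits, not self-fluorescent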;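 for all read-outs here: cells exposed to compound for 72 h before imaging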;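 for red/green cell ratio (normalised): normalised mesenchymal count divided by normalised epithelial count so high means epithelial killing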); conditions: imaging cell counts, at 1 µM; for red/green cell ratio (normalised): actives lie on both sides, counts scaled to control wells, 1 = unselective
[11] = sensitizers of A549 cells to miR-34 induction, primary screen, imaging, A549 dox-inducible miR-34, nuclei and caspase counts (AID 1347080;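 active = compounds whose cell count with miR-34 switched on is under 0.7 times the count with it off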); conditions: A549 miR-34 inducible, Hoechst nuclei count, 48 h
[12] = biological target: NAD(+) hydrolase SARM1 (Homo sapiens) (UniProt Q6SZW1); test: SARM1 TIR NADase inhibitors, cell lysate, NAD-Glo luminescence (AID 1508614;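 active = compound whose remaining NAD level is above about 45 nM, limit read from the data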;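 note: higher remaining NAD means stronger inhibition of SARM1 NADase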); conditions: SAM-TIR HEK293T lysate NADase, at 1 µM, stronger effect = higher value
[13] = test system: Aerobactin synthetase IucA (Klebsiella pneumoniae); test: IucA aerobactin synthetase inhibitors, biochemical, Tocris library, absorbance (AID 1345561; call rule not given here;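 note: 100% = enzyme without compound and 0% = no enzyme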); conditions: purified IucA enzyme assay, absorbance (OD) read-out; stronger effect = lower value;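 tested at 8 µM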
[14] = growth inhibition of DIPG glioma cells, dose response, cell-based, SU-DIPG-XVII, MIPE5.0, CellTiter-Glo, qHTS (AID 1347060; cut-off not given, nearly all actives have AC50 up to about 26 µM); conditions: SU-DIPG-XVII viability, CellTiter-Glo ATP luminescence
[15] = growth inhibition of DIPG glioma cells, dose response, cell-based, SU-DIPG-XIII, MIPE4.0, CellTiter-Glo, qHTS (AID 1347061; cut-off not given, nearly all actives have AC50 up to about 37 µM;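 note: cells exposed to compound for 48 hours before readout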); conditions: SU-DIPG-XIII viability, CellTiter-Glo ATP luminescence
[16] = growth inhibition of DIPG glioma cells, dose response, cell-based, JHH-DIPG-1, MIPE4.0, CellTiter-Glo, qHTS (AID 1347062; cut-off not given, nearly all actives have AC50 up to about 27 µM); conditions: JHH-DIPG-1 viability, CellTiter-Glo ATP luminescence
[17] = SU-DIPG-XXV glioma cell viability, MIPE5.0 library, qHTS (AID 1347068; cut-off not given, nearly all actives have IC50 up to about 30 µM)
[18] = ovarian cancer cell viability with rucaparib, profiling panel, oncology-focused library, rucaparib conditional (AID 1508598); conditions: patient-derived ovarian cancer cells, CellTiter-Glo viability, 144 h, stronger effect = lower value
[19] = viability rescue of complex I mutant cybrids, primary screen, cell-based, galactose medium, ATP luminescence (AID 1645843;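 active = z-score of at least 1.8 in each of two replicates, scored against plate mean and spread of sample wells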;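 note: positive z means more ATP and so rescue of galactose-driven cybrid death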); conditions: complex I mutant cybrid cells, 72 h, stronger effect = higher value
[20] = measured here: epithelial PC-3E GFP cell survival
[21] = measured here: mesenchymal TEM4-18 mCherry cell survival
[22] = stronger effect = lower value, cell number ratio, induced over uninduced
[23] = measured here: relative caspase fold change +Dox/-Dox
[24] = measured here: total cells with miR-34 induction, stronger effect = lower value
[25] = measured here: total cells without miR-34 induction

Sequence of NAD(+) hydrolase SARM1 (Homo sapiens) (Q6SZW1 whole entry, looked up): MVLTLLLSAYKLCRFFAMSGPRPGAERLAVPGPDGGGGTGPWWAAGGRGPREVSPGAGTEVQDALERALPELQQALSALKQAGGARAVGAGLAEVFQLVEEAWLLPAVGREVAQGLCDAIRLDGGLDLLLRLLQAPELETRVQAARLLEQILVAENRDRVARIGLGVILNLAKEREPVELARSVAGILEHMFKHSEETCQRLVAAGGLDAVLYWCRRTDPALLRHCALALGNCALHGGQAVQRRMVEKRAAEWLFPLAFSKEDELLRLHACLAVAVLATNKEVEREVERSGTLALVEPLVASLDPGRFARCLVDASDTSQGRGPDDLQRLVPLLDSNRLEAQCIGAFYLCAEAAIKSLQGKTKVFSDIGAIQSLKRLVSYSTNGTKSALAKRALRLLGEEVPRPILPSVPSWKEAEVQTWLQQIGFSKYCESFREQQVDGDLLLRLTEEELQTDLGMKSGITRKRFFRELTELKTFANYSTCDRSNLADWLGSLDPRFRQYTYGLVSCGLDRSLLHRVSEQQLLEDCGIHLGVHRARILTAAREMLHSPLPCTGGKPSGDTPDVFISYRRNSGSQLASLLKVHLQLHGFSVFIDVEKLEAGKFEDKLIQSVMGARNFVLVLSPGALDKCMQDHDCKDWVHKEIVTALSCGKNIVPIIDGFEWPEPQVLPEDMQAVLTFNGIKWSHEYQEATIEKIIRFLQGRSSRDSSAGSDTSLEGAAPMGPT

NC(=O)c1cc[n+](CC2=C(C(=O)[O-])N3C(=O)[C@@H](NC(=O)Cc4cccs4)[C@H]3SC2)cc1
1.26: normalised cell number [10, 20]
inactive: parasite load remaining [1] 91.4% | nuclear beta-catenin stimulation ([2]; at 10 µM) -2.2% | insulin secretion stimulation [3] 11.8% | viability decrease [4] 10.6% | tube area decrease [5] -7.6% | GLP1 secretion stimulation [6] 0.9% | inhibition of viability [7] -2.6% | viability decrease (inhibition) [8] 3.4% | viability decrease (inhibition) [9] 5.4% | red/green cell ratio (normalised) [10] 0.75 | fold change [11, 22] 0.969 | remaining NAD [12] 10 nM
73.4%: viability [1]
10100: cell count [11, 25]
0.94: normalised cell number [10, 21]
9810: cell count [11, 24]
0.479: fold change [11, 23]
-0.6%: nuclear beta-catenin stimulation ([2]; stimulation, at 2 µM)

Nc1ncn([C@H]2C[C@H](O)[C@@H](CO)O2)c(=O)n1
inactive: nuclear beta-catenin stimulation ([2]; at 10 µM) 7.2% | insulin secretion stimulation [3] -1.2% | viability decrease [4] 33.4% | GLP1 secretion stimulation [6] 1.6% | inhibition of viability [7] 31.2% | viability decrease (inhibition) [9] 18.9% | remaining activity [13] 97% | outcome [14] | outcome [15] | outcome [16] | outcome [17] | fold change [11, 22] 0.823 | viability ([18]; at 0.000305 µM, OCI-C5x cells, with rucaparib 10 µM, 100% = cells with rucaparib alone) 122% | viability ([18]; at 0.000305 µM, OCI-C5x cells, without rucaparib) 112% | viability ([18]; at 0.000305 µM, OCI-P5x cells, with rucaparib 20 µM, 100% = cells with rucaparib alone) 104% | viability ([18]; at 0.000305 µM, OCI-P5x cells, without rucaparib) 112% | viability ([18]; at 0.00122 µM, OCI-C5x cells, with rucaparib 10 µM, 100% = cells with rucaparib alone) 111% | viability ([18]; at 0.00122 µM, OCI-C5x cells, without rucaparib) 107% | viability ([18]; at 0.00122 µM, OCI-P5x cells, with rucaparib 20 µM, 100% = cells with rucaparib alone) 111% | viability ([18]; at 0.00122 µM, OCI-P5x cells, without rucaparib) 103% | viability ([18]; at 0.00488 µM, OCI-C5x cells, with rucaparib 10 µM, 100% = cells with rucaparib alone) 113% | viability ([18]; at 0.00488 µM, OCI-C5x cells, without rucaparib) 112% | viability ([18]; at 0.0195 µM, OCI-C5x cells, with rucaparib 10 µM, 100% = cells with rucaparib alone) 103% | viability ([18]; at 0.0195 µM, OCI-C5x cells, without rucaparib) 108% | viability ([18]; at 0.0781 µM, OCI-C5x cells, with rucaparib 10 µM, 100% = cells with rucaparib alone) 101% | viability ([18]; at 0.0781 µM, OCI-C5x cells, without rucaparib) 107% | z-score [19] 0.69
4.5%: nuclear beta-catenin stimulation ([2]; stimulation, at 2 µM)
9960: cell count [11, 25]
1.99: fold change [11, 23]
active: tube area decrease [5] 58.1% | viability decrease (inhibition) [8] 53.8% | viability ([18]; at 0.00488 µM, OCI-P5x cells, with rucaparib 20 µM, 100% = cells with rucaparib alone) 99.8% | viability ([18]; at 0.00488 µM, OCI-P5x cells, without rucaparib) 95.8% | viability ([18]; at 0.0195 µM, OCI-P5x cells, with rucaparib 20 µM, 100% = cells with rucaparib alone) 82.8% | viability ([18]; at 0.0195 µM, OCI-P5x cells, without rucaparib) 95.2% | viability ([18]; at 0.0781 µM, OCI-P5x cells, with rucaparib 20 µM, 100% = cells with rucaparib alone) 96.6% | viability ([18]; at 0.0781 µM, OCI-P5x cells, without rucaparib) 88.3% | viability ([18]; at 0.313 µM, OCI-C5x cells, with rucaparib 10 µM, 100% = cells with rucaparib alone) 85.8% | viability ([18]; at 0.313 µM, OCI-C5x cells, without rucaparib) 88.1% | viability ([18]; at 0.313 µM, OCI-P5x cells, with rucaparib 20 µM, 100% = cells with rucaparib alone) 84.8% | viability ([18]; at 0.313 µM, OCI-P5x cells, without rucaparib) 68.4% | viability ([18]; at 1.25 µM, OCI-C5x cells, with rucaparib 10 µM, 100% = cells with rucaparib alone) 80.4% | viability ([18]; at 1.25 µM, OCI-C5x cells, without rucaparib) 80% | viability ([18]; at 1.25 µM, OCI-P5x cells, with rucaparib 20 µM, 100% = cells with rucaparib alone) 68.8% | viability ([18]; at 1.25 µM, OCI-P5x cells, without rucaparib) 61.9% | viability ([18]; at 5 µM, OCI-C5x cells, with rucaparib 10 µM, 100% = cells with rucaparib alone) 49.1% | viability ([18]; at 5 µM, OCI-C5x cells, without rucaparib) 63.2% | viability ([18]; at 5 µM, OCI-P5x cells, with rucaparib 20 µM, 100% = cells with rucaparib alone) 57.9% | viability ([18]; at 5 µM, OCI-P5x cells, without rucaparib) 46.9%
8200: cell count [11, 24]

O=C(OOC(=O)c1ccccc1)c1ccccc1
0.3%: nuclear beta-catenin stimulation ([2]; stimulation, at 2 µM)
1.15: normalised cell number [10, 21]
10800: cell count [11, 24]
1.11: normalised cell number [10, 20]
11400: cell count [11, 25]
3.94: fold change [11, 23]
82.1%: viability [1]
inactive: parasite load remaining [1] 39% | nuclear beta-catenin stimulation ([2]; at 10 µM) 2.3% | insulin secretion stimulation [3] -1.3% | viability decrease [4] -5.45% | tube area decrease [5] -15.4% | GLP1 secretion stimulation [6] -3.2% | inhibition of viability [7] 1.1% | viability decrease (inhibition) [8] 10% | viability decrease (inhibition) [9] 18.9% | red/green cell ratio (normalised) [10] 1.04 | fold change [11, 22] 0.948 | remaining NAD [12] 10 nM
